34 compounds from the supplement of paper PMC3898565 can be followed below.

Molecules are shown by their SMILES. Where “and” joins values, the source holds several entries; their conditions need not be identical. Equal values may be shown once. Where a name gives a salt, the structure may show the parent alone. ± gives the uncertainty stated by the source.
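Also: viable cell number estimated from Alamar Blue fluorescence read at 560/90, part of a single-dose primary screen of an FDA-approved drug library.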

This assay relates to U87. Briefly: cell viability relative to vehicle control; higher = less growth inhibition (less active). The conditions noted are these: 10 µM; 72 h.
For `C=C(C)CN1CC[C@]23c4c5ccc(O)c4O[C@H]2c2[nH]c4ccccc4c2C[C@@]3(O)C1C5`, the cell viability (in general, a read-out of living cells in per cent, often relative to untreated cells) was determined as 101 ± 1.4%.

As to `COc1ccc(CCN)cc1OC` [Homoveratrylamine], the cell viability amounted to 104 ± 1.1%.

Turning to `Cc1ncc2n1-c1ccc(Cl)cc1C(c1ccccc1F)=NC2`, the cell viability is 102.2 ± 0.87%.

On to `COc1cc(N)c(Cl)cc1C(=O)NC1CN2CCC1CC2` (centres undefined) [Zacopride], for which the cell viability stood at 101.7 ± 0.79%.

For the compound `FC(F)(F)c1cccc(N2CCNCC2)c1`, the cell viability came to 109 ± 1.2%.

As for `NC1=NC(=O)C(c2ccccc2)O1` (centres undefined) [Pemoline], the cell viability was 102.8 ± 0.87%.

Consider `CNC1CC(c2ccc(Cl)c(Cl)c2)c2ccccc21` (centres undefined) [Indatraline], for which the cell viability stood at 99.93 ± 0.57%.

`C=C(C)[C@@H]1[C@H]2OC(=O)[C@@H]1[C@]1(O)C[C@H]3O[C@]34C(=O)O[C@H]2[C@]14C.CC(C)(O)[C@@H]1[C@H]2OC(=O)[C@@H]1[C@]1(O)C[C@H]3O[C@]34C(=O)O[C@H]2[C@]14C` [Picrotin - Picrotoxinin]: the cell viability worked out at 105 ± 1.3%.

As for `CCCCC/C=C\C/C=C\C/C=C\C/C=C\CCCC(=O)Nc1ccc(O)cc1`, the cell viability turned out to be 100.5 ± 0.91%.

Consider `CC(NC(C)(C)C)C(=O)c1cccc(Cl)c1` (centres undefined), for which the cell viability is 105% and 107%.

Take `OC1CCCCC1N1CCC(c2ccccc2)CC1` (centres undefined): the cell viability worked out at 95 ± 2.2%.

On to `Oc1cc2c(cc1O)[C@H]1c3ccccc3CN[C@@H]1CC2`, for which the cell viability is 109 ± 1.4%.

As to `CS(=O)(=O)Nc1ccc(Cc2noc(-c3ccc4[nH]cc(CCN)c4c3)n2)cc1`, the cell viability was determined as 106 ± 1.2%.

With `C[N+]1(CCC(C(N)=O)(c2ccccc2)c2ccccc2)CCCCC1`, the cell viability turned out to be 102 ± 1.4%.

On to `CNC1=Nc2ccc(Cl)cc2C(c2ccccc2)=[N+]([O-])C1`, for which the cell viability stood at 104 ± 1.7%.

On to `c1cncc([C@@H]2CCCN2)c1` [Nornicotine], for which the cell viability is 111 ± 3.4%.

`NC(=O)C[S+]([O-])C(c1ccccc1)c1ccccc1` (centres undefined) [Modafinil]: the cell viability amounted to 107 ± 1.4%.

Consider `C[C@]12CC[C@H](O)CC1=CC[C@@H]1[C@@H]2CC[C@]2(C)C(=O)CC[C@@H]12`, for which the cell viability is 116 ± 9.3%.

For `O=C(O)C(Cl)Cl`, the cell viability stood at 101 ± 1.6%.

In the case of `C[C@]12CCC(=O)C[C@@H]1CC[C@@H]1[C@@H]2CC[C@@]2(C)[C@H]1CC[C@]2(C)O` [Mestanolone], the cell viability is 105.6 ± 0.93%.

Turning to `C=C1C[C@@H]2[C@H](CC[C@]3(C)C(=O)CC[C@@H]23)[C@@]2(C)C=CC(=O)C=C12`, the cell viability was found to be 107 ± 2.5%.

In the case of `NCCc1ccccn1`, the cell viability was found to be 104 ± 1.4%.

Regarding `CC[C@@H]1C=CC=CC[C@H](C)[C@@H](O)[C@@H](C)C(=O)[C@H](C)[C@@H](O)[C@H](C)C(=O)[C@H](C)[C@@H](O)[C@H](C)C=CC(=O)O[C@H]2[C@@H](C)[C@@H](CC1)O[C@@]1(CC[C@@H](C)[C@@H](C[C@H](C)O)O1)[C@@H]2C`, the cell viability was 109 ± 11%.

As for `CNCC(O)c1ccc(O)cc1` (centres undefined), the cell viability came to 107 ± 4.5%.

Consider `CN1C(=O)CN=C(c2ccccc2)c2cc([N+](=O)[O-])ccc21` [Nimetazepam], for which the cell viability was determined as 108 ± 2.6%.

Turning to `CCCN1C[C@H](CSC)C[C@@H]2c3cccc4[nH]cc(c34)C[C@H]21` [Pergolide], the cell viability is 109.4 ± 1%.

With `C[C@]12CC[C@H]3[C@@H](CCC4=CC(=O)CC[C@@H]43)[C@@H]1CC[C@@H]2O` [Nandrolone], the cell viability worked out at 101.5 ± 0.8%.

As for `COc1ccc2c(c1)[C@]13CCCC[C@@H]1[C@H](C2)N(C)CC3` [d-3-Methoxy-N-methylmorphinan hydrobromide], the cell viability worked out at 103 ± 1.2%.

For `Cc1nnc2n1-c1ccc(Cl)cc1C(c1ccccc1)=NC2` [Alprazolam], the cell viability amounted to 89.23 ± 0.4%.

Take `COc1ccc(C(CN(C)C)C2(O)CCCCC2)cc1` (centres undefined): the cell viability was determined as 103 ± 1.8%.

Take `CCN(C(C)=O)c1cccc(-c2ccnc3c(C#N)cnn23)c1` [Zaleplon]: the cell viability was found to be 111.7 ± 0.3%.

With `c1ccc2c(c1)Nc1ccccc1S2`, the cell viability turned out to be 110.5 ± 0.17%.

With `c1ccc2c3c([nH]c2c1)CNCC3`, the cell viability is 104 ± 1.1%.

Regarding `C[C@]12CC[C@H](O)CC1=CC[C@@H]1[C@@H]2CC[C@@]2(C)[C@H]1CC[C@]2(C)O`, the cell viability came to 127 ± 3.6%.
